Bioassay records as filed in PubChem BioAssay.
In the library only some 1.7% were active in any assay of this set; here they are far more common.
LANA-H2B inh – blockers of LANA interaction with H2A/H2B – biochemical, FP readout, HTS, primary screen; cell-free LANA-H2A/H2B peptide, fluorescence polarization; actives 0.6% (n = 320,000); inhibition, % (test concentration not listed); AID 2629, 2010; in the data active means inhibition mostly above about 10%, no sharp cut-off; inactive means mostly below about 6.7%
CTSL1 counter – Fasciola hepatica cathepsin L1 inhibitors, primary screen, counter-screen for PFM18AAP inhibitor project, biochemical, QFRET, fluorogenic peptide substrate; inhibition, % at 5.96 µM; AID 1906, 2009; actives 0.49% (n = 300,000); recombinant F. hepatica cathepsin L1, Z-Leu-Arg-MCA fluorescence;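 active means inhibition above the mean of all tested compounds plus 3 SD, set per screening campaign, cut at about 17% in these data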;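 further: 0% = plate median of test compound wells and 100% = 1 µM Z-Phe-Ala-diazomethylketone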
HTR2A ag – mouse Htr2a agonists via beta-arrestin recruitment, primary screen, cell-based, luminescence; 5-hydroxytryptamine receptor 2A (Mus musculus), P35363; CHO-K1 mHTR2A beta-arrestin complementation; percent of 30 µM serotonin response; activation, % at 7.6 µM; actives 0.66% (n = 360,000); AID 624169, 2012;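 active means activation above a run cutoff, the mean activation of all tested compounds plus 3 SD, cut at about 14% in these data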;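 further: 0% = plate median of compound wells and 100% = 30 µM serotonin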
HDAC3 inh – HDAC3 deacetylase inhibitors, primary screen, biochemical, fluorescence, cell-free homogeneous; inhibition, % at 8.3 µM; actives 0.15% (n = 320,000); recombinant HDAC3, fluorogenic peptide/trypsin coupled; in the data active means inhibition above about 26%, passing the limit was not always enough
Target sequence (O15379 whole entry, looked up): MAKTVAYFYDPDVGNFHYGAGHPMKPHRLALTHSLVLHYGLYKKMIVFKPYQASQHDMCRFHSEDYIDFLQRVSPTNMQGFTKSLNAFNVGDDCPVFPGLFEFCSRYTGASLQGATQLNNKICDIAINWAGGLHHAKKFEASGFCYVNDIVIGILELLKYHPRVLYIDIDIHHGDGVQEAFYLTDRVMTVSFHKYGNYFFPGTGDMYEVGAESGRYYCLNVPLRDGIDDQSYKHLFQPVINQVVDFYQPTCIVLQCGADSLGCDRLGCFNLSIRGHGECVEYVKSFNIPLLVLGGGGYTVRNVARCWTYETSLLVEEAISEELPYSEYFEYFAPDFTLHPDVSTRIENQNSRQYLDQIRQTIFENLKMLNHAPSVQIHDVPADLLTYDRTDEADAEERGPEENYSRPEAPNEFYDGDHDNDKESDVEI
* marks the source's active call; other numbers are inactive results; . = not tested or not shown; + = active, no number; ! = not active in a repeat.

SMILES	LANA-H2B inh	CTSL1 counter	HTR2A ag	HDAC3 inh
Cc1c(CCCl)c(Cl)n2c(nc3ccccc32)c1C#N	.	.	2	.
Cc1cccc(C)c1NC(=O)C1CCCN1S(=O)(=O)c1ccc(-c2ccc(=O)[nH]n2)s1 (configuration not stated)	2	28*	-3	-7
COCCN(C(=O)COC(=O)c1ccccc1Cc1ccccc1)c1c(N)n(Cc2ccccc2)c(=O)[nH]c1=O	2	6	-3	0
COc1ccc(/C=C(\NC(=O)c2ccco2)C(=O)NCc2ccco2)cc1	6	0	2	2
CCCCCCCCOc1ccc(C(=O)O)cc1	112*	.	-1	8
O=C(Cn1c(=O)oc2cc(S(=O)(=O)N3CCCCCC3)ccc21)NC1CCCCCCC1	0	17*	-2	-3
CCCCn1c(/N=C/c2c[nH]c3ccccc23)nc2ccccc21	-1	2	2	31*
CCO[C@@H]1OC(C(=O)O)=C[C@H](c2ccccc2)[C@H]1CCCO	4	-5	3	-1
COc1ccc(OC)c(NC(=O)CC2(CC(=O)O)CCCC2)c1	19*	2	7	4
CCc1ccc2oc(=O)cc(CN3CCOCC3)c2c1	-1	0	-1	6
COC(=O)Nc1ncc(CN2CCc3ccccc3C2)s1	3	1	3	0
CC(C)(C)OC(=O)N[C@@H](Cc1ccccc1)c1nnc(S(=O)(=O)Cc2cccc(F)c2)o1	-2	31*	.	69*
COc1cc(/C=C2\SC(=S)N(NC(C)=O)C2=O)ccc1OC(=O)c1ccco1	1	.	-9	27*
CN(CC(=O)Oc1ccc(-c2nnco2)cc1)S(=O)(=O)c1ccc(F)cc1	3	-33	1	8
CC(C)C[C@H](NC(=O)c1[nH]cnc1C(=O)Nc1ccc(CNC(=O)OC(C)(C)C)cc1)C(=O)OC(C)(C)C	2	10	0	52*
CCOC(=O)c1c(NC(=O)CCS(=O)(=O)c2ccccc2)sc2c1CCN(C)C2	53*	-20	3	3
CCOc1ccc(N(CC(=O)Nc2cccc(Br)c2)S(C)(=O)=O)cc1	36*	4	-4	9
CC(C)C[C@H]1CN([C@@H](CC(C)C)CN2CCC[C@H]2CN2C(=O)C(=O)NC[C@@H]2Cc2ccc(O)cc2)C(=O)C(=O)N1CC1CCCCCC1	.	.	2	.
CCCC(=O)O[C@]1(C(=O)COC(C)=O)CC[C@H]2[C@@H]3C[C@H](F)C4=CC(=O)C=C[C@]4(C)[C@@]3(F)[C@@H](O)C[C@@]21C	22*!	-37	1	1
COc1ccccc1C(=O)NC(=O)COc1ccc([N+](=O)[O-])cc1	0	0	4	5
Cc1ccc(C(=O)NCCNC(=O)COc2ccc(Cl)cc2)cn1	5	1	-2	-7
O=C(N=c1ccn(-c2nc3ccccc3nc2NS(=O)(=O)c2ccc(Cl)cc2)cc1)c1ccccc1Cl	15*	0	.	6
O=c1cc(-c2ccccc2)oc2cc(O)ccc12	.	.	2	.
Cc1c(/C=N/NC(=O)c2cccnc2)c2ccccc2n1Cc1ccccc1	12*	1	-7	2
COc1ccc(OC)c(CC(=O)Nc2cc(S(=O)(=O)N3CCCCC3)ccc2C)c1	71*	.	1	-5
SMILES	LANA-H2B inh	CTSL1 counter	HTR2A ag	HDAC3 inh
O=S(=O)(Nc1ccc2c(c1)OCO2)c1ccc(F)c(F)c1	27*	.	-2	5
C[C@H](CO)N1C[C@H](C)[C@@H](CN(C)S(=O)(=O)c2cn(C)cn2)OCc2cnnn2CCCC1=O	.	.	0	.
CCCCn1c(N)c(N(CCC(C)C)C(=O)c2ccc3c(c2)OCCO3)c(=O)[nH]c1=O	-8	2	0	-1
CCN(CC)c1ccc(NC(=O)CCN2C(=O)c3ccccc3S2(=O)=O)c(C)c1	2	4	-2	-6
O=C(CN1C(=O)NC2(CCCc3ccccc32)C1=O)c1ccc(F)cc1 (configuration not stated)	4	.	7	0
CC1(C(=O)Nc2cnc3ccccc3c2)CCN1Cc1ccccc1OC(F)F (configuration not stated)	.	.	0	.
COC(=O)[C@@]12CCCCN1[C@H](c1ccc(-c3cccc(Cl)c3)c(OC)c1)[C@@H]1C(=O)N(C)C(=O)[C@@H]12	0	1	2	33*
N#CC1=C2SCN(c3ccccc3)CN2C(=O)CC1c1c(Cl)cccc1Cl (configuration not stated)	0	-1	-8	61*
COc1ccc(CCC(=O)Nc2ccc(Cn3ccnc3)cc2)cc1	0	2	-4	1
CCN(CC)CCNC(=O)C1CCN(S(=O)(=O)c2c(C)noc2/C=C/c2ccccc2F)CC1	5	1	-6	6
C/C(=N\Nc1ccc2nncn2n1)c1ccc(Br)s1	2	0	-3	2
c1ccc(Nc2nc(CSc3ncn[nH]3)cs2)cc1	2	35*	0	15
Nc1ccccc1NC(=O)c1ccccc1N	1	0	-1	20
Cc1ccc(NC(=S)N2CCCC2)cc1Cl	1	.	0	6
CC(=O)N(CCC(c1ccccc1)c1ccco1)Cc1cccs1 (configuration not stated)	1	22*	-3	1
COc1ccc(S(=O)(=O)N(C)CC(=O)N2CCOCC2)cc1	5	1	0	0
Cn1nc(C(=O)Nc2cc(Cl)ccc2N2CCCC2)c2ccccc2c1=O	48*	.	11	1
COc1ccc2c(COC(=O)CC3Sc4ccccc4NC3=O)cc(=O)oc2c1 (configuration not stated)	15*	-56	3	-2
Cc1sc2nc(CN(C(=O)NCc3ccccc3)C3CCCC3)[nH]c(=O)c2c1C	0	6	-1	3
Cc1cccc(NC(=O)CCC(=O)N2CCOCC2)n1	0	.	7	-2
COCC(C)NC(=O)c1ccc(CN2CCc3ccccc3C2)cc1 (configuration not stated)	31*	-2	-6	2
COc1cc(/C=C2\CCC(C3CCCC3)C2=O)cc(OC)c1OC (configuration not stated)	2	27*	-4	3
CN(C)/C=C(\C=O)c1ncc(C(F)(F)F)cc1Cl	0	1	2	-1
CCCN1CCN(CCCNC(=O)c2ccc(CS(=O)c3ccccc3C)o2)CC1 (configuration not stated)	-17	0	3	-3
CC(C)[C@H](NC(=O)c1ccccc1F)C(=O)OCC(=O)NC(=O)NC1CCCCC1	-1	.	1	6
SMILES	LANA-H2B inh	CTSL1 counter	HTR2A ag	HDAC3 inh
CCCCOc1nc(N2CCOCC2)nc(C)c1[N+](=O)[O-]	5	18*	-1	-2
Cc1csc(/C(=N/OC(=O)c2ccco2)C(N)=O)n1	-9	1	-1	28*
Clc1cccc(Cc2c(C3CCCCC3)nc3ccc(Br)cn23)c1	.	.	1	.
COC(=O)c1cccc(N2C(=O)C(Cl)=C(N3CCOCC3)C2=O)c1	-2	32*	6	1
CC(Oc1ccc(Cl)cc1)C(=O)Nc1nccs1 (configuration not stated)	21*	-3	-5	0
CC1CCC(NC(=O)CCS(=O)(=O)c2ccc3c(c2)oc(=O)n3C)CC1 (configuration not stated)	-4	1	-1	0
CS(=O)(=O)N1CCN(c2ccc(NC(=O)c3ccc(-c4ccc(Cl)cc4)o3)cc2)CC1	-12	2	1	1
